Measured values as given in PubChem BioAssay (NCATS).
Results filed as inconclusive are left out. Entries that show only a call come without a potency. A number with no mark means an inactive call. Activity calls are given as the source filed them. Calls follow the shape of the dose curve; as a rule, active = well fitted inhibition curve with a large enough effect; inconclusive = small, poorly fitted or top-dose-only effect; inactive = no such curve, though single readings can be large or run the other way.

assay: Primary qHTS for small molecule stabilizers of the endoplasmic reticulum resident proteome: Secreted ER Calcium Modulated Protein (SERCaMP) assay (AID 1508630); conditions: SH-SY5Y GLuc-SERCaMP (Gaussia luciferase released on ER calcium loss) secretion, thapsigargin, luminescence; series mostly up to 38.4 µM
Source text: Assay Provider: Brandon K. Harvey Ph.D.
National Institute on Drug Abuse, National Institutes of Health, Baltimore, MD
Endoplasmic reticulum (ER) dysregulation is associated with human pathologies including neurodegenerative, cardiovascular, muscular, and diabetic conditions. Maintenance of ER calcium is critical for functions of the ER and its depletion can lead to loss of ER resident proteins, in a process termed exodosis. Therapeutic compounds capable of attenuating the redistribution of ER proteins under pathological conditions may slow or stop disease progression. To identify such compounds, we performed a quantitative high-throughput screen (qHTS) using the SERCaMP assay, which monitors secretion of ER resident proteins triggered by calcium depletion.
SERCaMP was initially developed as a reporter of ER calcium homeostasis using a Gaussia luciferase with a modified signal peptide and carboxy-terminus (GLuc-SERCaMP), modifications that confer secretion of the reporter in response to ER calcium depletion (Henderson et al., 2014). The assay was used to screen 9,501 compounds, including a collection of drugs approved by the FDA (US), EMA (EU), NHI (Japan), and HC (Canada) regulatory agencies (Huang et al., 2011). Since the SERCaMP reporter reflects the exodosis phenomenon (Trychta et al., 2018a), compounds identified in the screen have the potential to prevent exodosis by different mechanisms such as stabilizing ER calcium or augmenting ERS retrieval.
1. Henderson, M.J., Wires, E.S., Trychta, K.A., Richie, C.T., and Harvey, B.K. (2014). SERCaMP: a carboxy-terminal protein modification that enables monitoring of ER calcium homeostasis. Mol Biol Cell 25, 2828-2839.
2. Huang, R., Southall, N., Wang, Y., Yasgar, A., Shinn, P., Jadhav, A., Nguyen, D.T., and Austin, C.P. (2011). The NCGC pharmaceutical collection: a comprehensive resource of clinically approved drugs enabling repurposing and chemical genomics. Sci Transl Med 3, 80ps16.
3. Trychta, K.A., Back, S., Henderson, M.J., and Harvey, B.K. (2018a). KDEL Receptors Are Differentially Regulated to Maintain the ER Proteome under Calcium Deficiency. Cell Rep 25, 1829-1840 e1826.
SEQUENCE No. (1, 2, 3, etc.); […] (e.g., Cells, Incubation, Reagent, etc.); VALUE and DESCRIPTION.
1; Reagent; 5 uL; 1000 SH-SY5Y cells per wells
3; Compound; 23 nL; Control inhibitor / compound library
5; Reagent; 100 nM; Thapsigargin
7; Reagent; 1 uL; 0.5x coelenterazine
8; Detection; Luminescence; ViewLux imaging system
NOTES (numbers refer to sequence above)
1; SH-SY5Y human neuroblastoma cells stably expressing GLuc-SERCaMP (SH-SY5Y-GLuc-ASARTDL) cells were seeded in 1,536 well white tissue culture treated plates (Corning, Cat# 7464) in DMEM-high glucose-sodium pyruvate (ThermoFisher Scientific, Cat #10569) supplemented with 10% bovine growth serum (Hyclone), 10 U/ml penicillin (Gibco), 10 ug/ml streptomycin (Gibco), and 20 mM HEPES.
2; Assay plates were incubated for 5 hour at 37C in a humidified incubator containing 5% CO2.
3; qHTS libraries (23 nl, final concentrations of 1.53 uM, 7.67 uM, 38.3 uM) or controls (neutral control: DMSO, positive control: dantrolene) were added using a Kalypsis pin-tool Robotic System equipped with 1536 pinheads.
4; Cells were then incubated for 16 hours at 37C, 5% CO2.
5; Thapsigargin was added at 100 nM to deplete ER calcium stores.
6; Cells were incubated for 4 hour (37 °C, 5% CO2)
7; Gaussia luciferase in the medium was measured by adding 1 ul of 0.5x coelenterazine (final concentration 0.07x) prepared in Gaussia Luciferase Glow Assay Buffer (Pierce), without addition of the Cell Lysis Buffer Reagent.
8; Luminescence was measured using a ViewLux […] CCD imaging system (Perkin Elmer) equipped with clear filters. […] The same controls were also used for the calculation of the Z' factor, a measure of assay quality control, as previously described (Zhang et al., 1999). […]

Q: Which Potency does the source give for `CC(=C(CCOC(=O)C(C)C)SSC(CCOC(=O)C(C)C)=C(C)N(C=O)Cc1cnc(C)nc1N)N(C=O)Cc1cnc(C)nc1N` here?
A: The Potency was “inactive”.

Q: For `C/C=C/C=N/NC(=O)c1ccncc1`, which Potency is on record?
A: The Potency was “inactive”.

Q: With `CN1CCc2cccc3c2[C@H]1Cc1ccc(O)c(O)c1-3` as the molecule, how does the Potency read?
A: The Potency was “inactive”.

Q: With `COC(=O)C(c1ccccc1Cl)N1CCc2sccc2C1` (stereo not given) as the molecule, how does the Potency read?
A: Its Potency is “inactive”.

Q: Which Potency does the source give for `O[C@@H](c1cc(C(F)(F)F)nc2c(C(F)(F)F)cccc12)[C@H]1CCCCN1` here?
A: The Potency was “inactive”.

Q: Which Potency does the source give for `COc1cc(C)nc(-n2nc(C)cc2OC)n1` here?
A: Its Potency is “inactive”.

Q: For `CCOC(=O)c1c(N)sc2c1CCN(Cc1ccccc1)C2`, which Potency is on record?
A: Its Potency is “inactive”.

Q: Which Potency does the source give for `O=[N+]([O-])c1cccc(S(=O)(=O)NCCNS(=O)(=O)c2cccc([N+](=O)[O-])c2)c1` here?
A: The Potency was “inactive”.

Q: With `O=c1[nH]c(=O)n([C@H]2C[C@H](O)[C@@H](CO)O2)cc1F` as the molecule, how does the Potency read?
A: Its Potency is “inactive”.

Q: Which Potency does the source give for `O=C(Oc1cccc2cccnc12)c1ccccc1` here?
A: The Potency was “inactive”.

Q: For `NC(=O)C1(N2CCCCC2)CCN(CCCC(=O)c2ccc(F)cc2)CC1`, which Potency is on record?
A: Its Potency is “inactive”.

Q: With `C#C[C@]1(O)CC[C@H]2[C@@H]3CCc4cc(OC)ccc4[C@H]3CC[C@@]21C` as the molecule, how does the Potency read?
A: Its Potency is “inactive”.

Q: For `O=C1OC(CN2CCOCC2)CN1/N=C/c1ccc([N+](=O)[O-])o1` (stereo not given), which Potency is on record?
A: Its Potency is “inactive”.

Q: With `O=C(Nc1cccc(C2=NCCN2)c1)Nc1cccc(C2=NCCN2)c1` as the molecule, how does the Potency read?
A: Its Potency is “inactive”.

Q: For `CC(C)(C)CC(C)(C)c1ccc(O)c(-n2nc3ccccc3n2)c1`, which Potency is on record?
A: The Potency was “inactive”.

Q: With `CN(Cc1ccc(C(C)(C)C)cc1)Cc1cccc2ccccc12` as the molecule, how does the Potency read?
A: The Potency was “inactive”.

Q: For `Cc1cc(-c2ccccc2)nnc1NCCN1CCOCC1`, which Potency is on record?
A: The Potency was “inactive”.

Q: For `CCN(CC)CCNc1ccc(CO)c2sc3ccccc3c(=O)c12`, which Potency is on record?
A: The Potency was “inactive”.

Q: For `CCCCCCCCCCCCCC(=O)OC(C)C`, which Potency is on record?
A: Its Potency is “inactive”.

Q: Which Potency does the source give for `CCCCCCCCCCCCSCCOCCO` here?
A: Its Potency is “inactive”.

Q: With `CCCCC(CC)COC(=O)c1ccc(N(C)C)cc1` (stereo not given) as the molecule, how does the Potency read?
A: Its Potency is “inactive”.

Q: With `c1ccc(CC2=NCCN2)cc1` as the molecule, how does the Potency read?
A: Its Potency is “inactive”.

Q: For `CN(C)C(=O)Nc1ccc(Cl)c(Cl)c1`, which Potency is on record?
A: Its Potency is “inactive”.

Q: With `NS(=O)(=O)c1ccc(Cl)c(S(N)(=O)=O)c1` as the molecule, how does the Potency read?
A: Its Potency is “inactive”.

Q: Which Potency does the source give for `OC[C@H]1O[C@@H](Oc2ccc(O)cc2)[C@H](O)[C@@H](O)[C@@H]1O` here?
A: Its Potency is “inactive”.

Q: For `CCCCCCCCNC(C)C(O)c1ccc(SC(C)C)cc1` (stereo not given), which Potency is on record?
A: The Potency was “inactive”.

Q: With `CCc1oc2ccccc2c1C(=O)c1cc(Br)c(O)c(Br)c1` as the molecule, how does the Potency read?
A: Its Potency is “inactive”.

Q: Which Potency does the source give for `CCCCOC(=O)CC(CC(=O)OCCCC)(OC(C)=O)C(=O)OCCCC` here?
A: The Potency was “inactive”.

Q: Which Potency does the source give for `OCCOCCN1CCN(C2=Nc3ccccc3Sc3ccccc32)CC1` here?
A: The Potency was “inactive”.

Q: For `CCOCCn1c(N2CCCN(C)CC2)nc2ccccc21`, which Potency is on record?
A: Its Potency is “inactive”.

Q: For `COc1cc(C(=S)N2CCOCC2)ccc1O`, which Potency is on record?
A: The Potency was “inactive”.

Q: Which Potency does the source give for `COc1ccccc1N1CCN(CCCCNC(=O)c2ccc(-c3ccc(C(C)=O)cc3)cc2)CC1` here?
A: The Potency was “inactive”.

Q: With `CCC(C(=O)OCCOCCN(CC)CC)c1ccccc1` (stereo not given) as the molecule, how does the Potency read?
A: The Potency was “inactive”.

Q: Which Potency does the source give for `C[C@H]1[C@H]2CC[C@H]3[C@@H]4CC=C5C[C@@H](N(C)C)CC[C@]5(C)[C@H]4CC[C@]23CN1C` here?
A: Its Potency is “inactive”.

Q: For `COc1cc([C@H]2Oc3cc([C@H]4Oc5cc(O)cc(O)c5C(=O)[C@@H]4O)ccc3O[C@@H]2CO)ccc1O`, which Potency is on record?
A: The Potency was “inactive”.

Q: Which Potency does the source give for `C[C@H]1O[C@@H](O[C@H]2CC[C@@]3(C)[C@H](CC[C@@H]4[C@@H]3C[C@@H](O)[C@]3(C)[C@@H](C5=CC(=O)OC5)CC[C@]43O)C2)C[C@H](O)[C@@H]1O[C@H]1C[C@H](O)[C@H](O[C@H]2C[C@H](O)[C@H](O[C@@H]3O[C@H](CO)[C@@H](O)[C@H](O)[C@H]3O)[C@@H](C)O2)[C@@H](C)O1` here?
A: Its Potency is “inactive”.

Q: For `CC(=O)O[C@]1(C(C)=O)CC[C@H]2[C@@H]3C=C(Cl)C4=CC(=O)CC[C@]4(C)[C@H]3CC[C@@]21C`, which Potency is on record?
A: The Potency was “inactive”.

Q: Which activity change, negative = inhibition does the source give for `CCN[C@@H]1C[C@H](N)[C@@H](OC2OC(CN)=CCC2N)[C@H](O)[C@H]1O[C@H]1OC[C@](C)(O)[C@H](NC)[C@H]1O` (stereo not given in full) here?
A: Its activity change, negative = inhibition is -24.8% [at 0.478 µM].

Q: With `CCOC(=O)C(C#N)=C(c1ccccc1)c1ccccc1` as the molecule, how does the Potency read?
A: The Potency was “inactive”.

Q: Which Potency does the source give for `Cc1cc2c(OCC(CNC(C)(C)C)OC(=O)c3ccccc3)cccc2[nH]1` (stereo not given) here?
A: The Potency was “inactive”.
